Results on 21 compounds are retold here after PubChem BioAssay (NCATS).

The structures appear in SMILES notation. Results filed as inconclusive are left out. A call without a number means that no potency is given here. Active and inactive are the calls of the source. Calls come from the whole dose curve; as a rule, active = well fitted curve in the direction sought with a large enough effect; inconclusive = small, poorly fitted or top-dose-only effect, or another doubt; inactive = no such curve, though single readings can be large or run the other way.
Potency is the fitted concentration of half-maximal effect.

Metallo-beta-lactamase type 2 (Klebsiella pneumoniae), sequence (C7C422 whole entry, looked up): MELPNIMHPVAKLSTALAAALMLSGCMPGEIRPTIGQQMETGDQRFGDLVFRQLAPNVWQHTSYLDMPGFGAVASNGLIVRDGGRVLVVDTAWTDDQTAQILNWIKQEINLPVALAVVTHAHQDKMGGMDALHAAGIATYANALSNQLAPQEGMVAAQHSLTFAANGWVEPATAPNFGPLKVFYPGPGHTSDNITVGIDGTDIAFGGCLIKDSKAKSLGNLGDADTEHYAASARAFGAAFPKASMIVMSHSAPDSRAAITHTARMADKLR

This test concerns the target Metallo-beta-lactamase type 2 (Klebsiella pneumoniae) (UniProt C7C422). In words: qHTS to identify inhibitors of the New Delhi Metallo-beta-lactamase (NDM): assay validation screen against the NCATS LOPAC Collection (AID 1794843). The settings on record: NDM-1 enzyme, nitrocefin hydrolysis, absorbance 485 nm; series mostly up to 38.4 µM. The method in brief:
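Enzyme 2 nM final, 50 mM HEPES pH 7.0, 1 uM ZnSO4, 0.01% Tween20; cpds in DMSO, preincub w/ enzyme; + nitrocefin (50 uM stock); A485 at plateau; no-enzyme column as blank.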
For orientation: qHTS replaces the single test concentration by a dilution series.
As for `CCCN(CCC)C1Cc2cc(OC)c(OC)cc2C1`, the Potency entry is “inactive”. The value for `NC(Cc1cc(O)c(O)cc1O)C(=O)O` (stereo unspecified) was 3.98 µM (active); that for `CC(C)(C)c1o[nH]c(=O)c1CC(N)C(=O)O` (stereo unspecified) was “inactive”; that for `Oc1ccc2c3c1O[C@H]1c4[nH]c5ccccc5c4C[C@@]4(O)C(C2)N(CC2CC2)CCC314` (stereo partly specified) was “inactive”. `COc1ccc2[nH]cc(CCN)c2c1`: the Potency result is “inactive”.

On to `Clc1ccc(N2CC3CCC(C2)N3)nn1`, for which the Potency result was “inactive”. Regarding `Cc1cc([C@@H]2CCCN2C)on1`, the Potency entry is “inactive”.

Regarding `CCOC(=O)c1ncn2c1[C@@H]1CCCN1C(=O)c1cc(OC)ccc1-2`, the Potency result was “inactive”.

In the case of `CC(=O)NBr`, the Potency result is “inactive”. The value for `CN1CCC[C@@H]1Cc1c[nH]c2ccc(Nc3ncccc3[N+](=O)[O-])cc12` was “inactive”. For the compound `CN1CCc2cccc(Cl)c2CC1`, the Potency result is “inactive”.

For the compound `O=C1C=CC(=O)C=C1`, the Potency entry is “inactive”. Take `O=[N+]([O-])/C=C/c1ccc2c(c1)OCO2`: the Potency result is “inactive”. Turning to `CO[C@H]1CC=C2CCN3CCC4=C(CC(=O)OC4)[C@]23C1`, the Potency entry is “inactive”.

Take `Nc1ccc(CCN2CCN(c3cccc(C(F)(F)F)c3)CC2)cc1`: the Potency entry is “inactive”. For `CCn1cnc2c(Nc3cccc(Cl)c3)nc(N[C@@H]3CCCC[C@@H]3N)nc21`, the Potency entry is “inactive”. Turning to `NCC(CP(=O)(O)O)c1ccc(Cl)cc1` (stereo unspecified), the Potency result is “inactive”. With `CN1CC[C@@]2(C)c3cc(OC(=O)Nc4ccccc4)ccc3N(C)[C@@H]12`, the Potency entry is “inactive”. Next, `NC(C(=O)O)c1cc(=O)[nH]o1` (stereo unspecified): “inactive”; `NC(=O)c1ccc(OCC(O)CN2CC=C(c3ccc(F)cc3)CC2)cc1` (stereo unspecified): “inactive”; `CC(C)(C)c1cc(C=C(C#N)C#N)cc(C(C)(C)C)c1O`: “inactive”.
